Data as given in paper PMC7862700, “An all-to-all approach to the identification of sequence-specific readers for epigenetic DNA modifications on cytosine”.

Key:
Experiment in all cases: DAPPL (digital affinity profiling via proximity ligation, sequencing); 10 mM Tris-HCl pH 7.5, 50 mM NaCl, 1 mM DTT, 4% glycerol, room temperature, 30 min; GST-TFs on glutathione beads, 16-mer random dsDNA library, 0.1% formaldehyde crosslink after washing; high values mean tight binding
Conditions in all cases: protein: recombinant; tags: N-terminal GST; dsDNA, one strand shown
ERF = target: T1, ERF (Homo sapiens, UniProt P50548 1-548)
T1 sequence: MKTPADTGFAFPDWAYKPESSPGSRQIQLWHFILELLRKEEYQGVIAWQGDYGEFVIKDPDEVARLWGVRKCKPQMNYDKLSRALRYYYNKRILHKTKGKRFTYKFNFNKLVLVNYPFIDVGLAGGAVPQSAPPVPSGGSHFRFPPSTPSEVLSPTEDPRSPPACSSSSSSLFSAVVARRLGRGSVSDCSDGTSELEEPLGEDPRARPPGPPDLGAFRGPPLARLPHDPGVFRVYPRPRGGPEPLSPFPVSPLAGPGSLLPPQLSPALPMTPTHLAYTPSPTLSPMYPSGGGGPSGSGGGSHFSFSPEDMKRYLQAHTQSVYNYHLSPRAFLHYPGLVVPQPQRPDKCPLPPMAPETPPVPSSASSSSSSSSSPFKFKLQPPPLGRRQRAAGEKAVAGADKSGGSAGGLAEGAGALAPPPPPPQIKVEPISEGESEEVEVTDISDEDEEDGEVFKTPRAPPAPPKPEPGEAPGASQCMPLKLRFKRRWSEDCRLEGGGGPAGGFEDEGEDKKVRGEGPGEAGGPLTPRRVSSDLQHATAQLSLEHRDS
In short: (§1)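 Binding signal is each hexamer's read frequency for a factor divided by its frequency in the tag-only sample. The factors were GST-fused human transcription factors from yeast, captured on glutathione beads, DNA-barcoded and pooled with that sample. Pools were incubated with 200 nmole of a random double-stranded 16-mer DNA library in Tris/NaCl/DTT/glycerol buffer at room temperature for 30 min, then washed, crosslinked with 0.1% formaldehyde, proximity-ligated with BsaI/T4 ligase (1 h, 37 °C), PCR-amplified and sequenced on an Illumina NextSeq500.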

ETV3L = target: T2, ETV3L (Homo sapiens, UniProt Q6ZN32 1-361)
T2 sequence: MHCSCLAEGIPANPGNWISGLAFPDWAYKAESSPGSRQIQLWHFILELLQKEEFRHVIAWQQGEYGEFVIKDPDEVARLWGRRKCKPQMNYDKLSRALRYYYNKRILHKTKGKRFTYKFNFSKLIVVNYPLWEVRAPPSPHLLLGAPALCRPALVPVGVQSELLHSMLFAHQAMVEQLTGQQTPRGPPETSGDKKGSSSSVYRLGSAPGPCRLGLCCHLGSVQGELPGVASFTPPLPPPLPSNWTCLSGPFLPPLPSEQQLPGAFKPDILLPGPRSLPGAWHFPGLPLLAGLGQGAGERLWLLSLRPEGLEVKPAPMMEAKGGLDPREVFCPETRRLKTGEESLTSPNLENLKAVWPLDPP
In short: as §1

ETS2 = target: T3, ETS2 (Homo sapiens, UniProt P15036 1-469)
T3 sequence: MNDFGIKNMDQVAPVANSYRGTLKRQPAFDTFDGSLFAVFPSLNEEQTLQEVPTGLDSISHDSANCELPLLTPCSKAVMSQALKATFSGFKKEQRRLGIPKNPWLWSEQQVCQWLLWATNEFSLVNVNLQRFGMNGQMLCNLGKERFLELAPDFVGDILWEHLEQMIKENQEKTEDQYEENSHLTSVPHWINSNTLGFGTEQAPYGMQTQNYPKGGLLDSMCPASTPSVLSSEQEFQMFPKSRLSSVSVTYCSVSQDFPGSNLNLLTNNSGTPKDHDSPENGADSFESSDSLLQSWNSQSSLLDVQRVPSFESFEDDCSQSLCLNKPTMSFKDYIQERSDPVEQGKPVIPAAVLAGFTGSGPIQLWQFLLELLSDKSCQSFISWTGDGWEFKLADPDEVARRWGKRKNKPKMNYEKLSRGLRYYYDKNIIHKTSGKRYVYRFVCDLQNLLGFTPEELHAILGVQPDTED
In short: as §1

SPDEF = target: T4, SPDEF (Homo sapiens, UniProt O95238 1-335)
T4 sequence: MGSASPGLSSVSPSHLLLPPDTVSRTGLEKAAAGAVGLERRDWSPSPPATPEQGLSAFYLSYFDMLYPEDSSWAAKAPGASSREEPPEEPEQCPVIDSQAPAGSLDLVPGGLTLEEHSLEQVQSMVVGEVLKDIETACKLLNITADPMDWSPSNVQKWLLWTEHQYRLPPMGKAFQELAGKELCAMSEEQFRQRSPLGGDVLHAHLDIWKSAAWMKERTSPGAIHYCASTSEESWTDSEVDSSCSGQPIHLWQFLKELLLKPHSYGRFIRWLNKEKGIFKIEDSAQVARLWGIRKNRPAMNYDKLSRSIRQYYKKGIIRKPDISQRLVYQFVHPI
In short: as §1

ETV7 = target: T5, ETV7 (Homo sapiens, UniProt Q9Y603 1-341)
T5 sequence: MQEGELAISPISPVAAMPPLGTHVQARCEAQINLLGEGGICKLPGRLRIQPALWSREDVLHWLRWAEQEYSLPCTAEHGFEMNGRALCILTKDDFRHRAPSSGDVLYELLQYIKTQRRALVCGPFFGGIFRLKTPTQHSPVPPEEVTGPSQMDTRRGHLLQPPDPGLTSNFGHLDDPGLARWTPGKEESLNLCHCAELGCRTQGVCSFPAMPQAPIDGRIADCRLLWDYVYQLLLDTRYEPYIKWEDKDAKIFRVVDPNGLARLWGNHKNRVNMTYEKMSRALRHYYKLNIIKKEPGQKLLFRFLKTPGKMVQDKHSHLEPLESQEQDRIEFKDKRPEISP
In short: as §1

ELF5 = target: T6, ELF5 (Homo sapiens, UniProt Q9UKW6-2 1-255)
T6 sequence: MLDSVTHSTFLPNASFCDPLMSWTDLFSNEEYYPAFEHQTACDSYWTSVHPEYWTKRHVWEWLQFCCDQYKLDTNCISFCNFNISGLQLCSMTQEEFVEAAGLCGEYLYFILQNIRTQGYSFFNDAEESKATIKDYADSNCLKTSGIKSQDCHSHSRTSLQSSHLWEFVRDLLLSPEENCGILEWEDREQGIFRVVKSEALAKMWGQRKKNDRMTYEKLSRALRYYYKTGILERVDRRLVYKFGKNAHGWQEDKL
In short: as §1

ETV3 = target: T7, ETV3 (Homo sapiens, UniProt P41162-2 1-143)
T7 sequence: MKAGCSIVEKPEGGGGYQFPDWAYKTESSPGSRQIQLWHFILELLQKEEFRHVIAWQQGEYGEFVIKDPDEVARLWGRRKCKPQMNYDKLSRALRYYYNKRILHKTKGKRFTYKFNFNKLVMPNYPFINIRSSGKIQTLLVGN
In short: as §1

ETV6 = ETV6 (Homo sapiens, UniProt P41212 1-452)
In short: as §1

Sequence of ETV6 (P41212 whole entry): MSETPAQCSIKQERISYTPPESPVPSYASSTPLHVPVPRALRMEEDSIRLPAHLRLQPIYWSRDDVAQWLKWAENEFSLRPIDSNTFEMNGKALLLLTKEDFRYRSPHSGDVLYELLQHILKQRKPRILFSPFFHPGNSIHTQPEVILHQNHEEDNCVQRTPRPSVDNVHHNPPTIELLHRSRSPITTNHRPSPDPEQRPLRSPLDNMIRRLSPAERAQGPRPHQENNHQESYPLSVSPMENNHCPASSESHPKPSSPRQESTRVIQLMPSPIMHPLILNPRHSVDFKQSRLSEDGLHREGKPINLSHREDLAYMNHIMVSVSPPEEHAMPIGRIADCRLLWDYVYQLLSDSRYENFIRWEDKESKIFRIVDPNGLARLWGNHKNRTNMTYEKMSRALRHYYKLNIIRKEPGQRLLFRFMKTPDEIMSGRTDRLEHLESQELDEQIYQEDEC

Sequence	binding signal (ERF)	binding signal (ETV3L)	binding signal (ETS2)	binding signal (SPDEF)	binding signal (ETV7)	binding signal (ELF5)	binding signal (ETV3)	binding signal (ETV6)
ACGACA	1.11 fold enrichment (6-mer frequency, TF over GST control)	1.12 fold enrichment (6-mer frequency, TF over GST control)	1.12 fold enrichment (6-mer frequency, TF over GST control)	1.26 fold enrichment (6-mer frequency, TF over GST control)	1.05 fold enrichment (6-mer frequency, TF over GST control)	1.18 fold enrichment (6-mer frequency, TF over GST control)	1.08 fold enrichment (6-mer frequency, TF over GST control)	1.22 fold enrichment (6-mer frequency, TF over GST control)
TGTACT	1.11 fold enrichment (6-mer frequency, TF over GST control)	1.26 fold enrichment (6-mer frequency, TF over GST control)	1.27 fold enrichment (6-mer frequency, TF over GST control)	1.71 fold enrichment (6-mer frequency, TF over GST control)	1.24 fold enrichment (6-mer frequency, TF over GST control)	1.37 fold enrichment (6-mer frequency, TF over GST control)	1.22 fold enrichment (6-mer frequency, TF over GST control)	1.28 fold enrichment (6-mer frequency, TF over GST control)
CGACCC	1.36 fold enrichment (6-mer frequency, TF over GST control)	1.28 fold enrichment (6-mer frequency, TF over GST control)	1.29 fold enrichment (6-mer frequency, TF over GST control)	1.44 fold enrichment (6-mer frequency, TF over GST control)	1.28 fold enrichment (6-mer frequency, TF over GST control)	1.26 fold enrichment (6-mer frequency, TF over GST control)	1.4 fold enrichment (6-mer frequency, TF over GST control)	1.29 fold enrichment (6-mer frequency, TF over GST control)
TGGTTA	1.05 fold enrichment (6-mer frequency, TF over GST control)	1.12 fold enrichment (6-mer frequency, TF over GST control)	1.07 fold enrichment (6-mer frequency, TF over GST control)	1.07 fold enrichment (6-mer frequency, TF over GST control)	1.16 fold enrichment (6-mer frequency, TF over GST control)	1.05 fold enrichment (6-mer frequency, TF over GST control)	1.05 fold enrichment (6-mer frequency, TF over GST control)	1.1 fold enrichment (6-mer frequency, TF over GST control)
CTAGTA	1.17 fold enrichment (6-mer frequency, TF over GST control)	1.08 fold enrichment (6-mer frequency, TF over GST control)	1.18 fold enrichment (6-mer frequency, TF over GST control)	1.11 fold enrichment (6-mer frequency, TF over GST control)	1.11 fold enrichment (6-mer frequency, TF over GST control)	1.08 fold enrichment (6-mer frequency, TF over GST control)	1.13 fold enrichment (6-mer frequency, TF over GST control)	1.12 fold enrichment (6-mer frequency, TF over GST control)
AAGCTT	1.29 fold enrichment (6-mer frequency, TF over GST control)	1.31 fold enrichment (6-mer frequency, TF over GST control)	1.19 fold enrichment (6-mer frequency, TF over GST control)	1.14 fold enrichment (6-mer frequency, TF over GST control)	1.38 fold enrichment (6-mer frequency, TF over GST control)	1.31 fold enrichment (6-mer frequency, TF over GST control)	1.2 fold enrichment (6-mer frequency, TF over GST control)	1.3 fold enrichment (6-mer frequency, TF over GST control)
CGAACA	1.17 fold enrichment (6-mer frequency, TF over GST control)	1.13 fold enrichment (6-mer frequency, TF over GST control)	1.22 fold enrichment (6-mer frequency, TF over GST control)	1.1 fold enrichment (6-mer frequency, TF over GST control)	1.2 fold enrichment (6-mer frequency, TF over GST control)	1.05 fold enrichment (6-mer frequency, TF over GST control)	1.15 fold enrichment (6-mer frequency, TF over GST control)	1.19 fold enrichment (6-mer frequency, TF over GST control)
TCTGTG	1.15 fold enrichment (6-mer frequency, TF over GST control)	1.2 fold enrichment (6-mer frequency, TF over GST control)	1.13 fold enrichment (6-mer frequency, TF over GST control)	1.06 fold enrichment (6-mer frequency, TF over GST control)	1.26 fold enrichment (6-mer frequency, TF over GST control)	1.04 fold enrichment (6-mer frequency, TF over GST control)	1.04 fold enrichment (6-mer frequency, TF over GST control)	1.07 fold enrichment (6-mer frequency, TF over GST control)
AATTGG	1.26 fold enrichment (6-mer frequency, TF over GST control)	1.33 fold enrichment (6-mer frequency, TF over GST control)	1.33 fold enrichment (6-mer frequency, TF over GST control)	1.31 fold enrichment (6-mer frequency, TF over GST control)	1.42 fold enrichment (6-mer frequency, TF over GST control)	1.35 fold enrichment (6-mer frequency, TF over GST control)	1.28 fold enrichment (6-mer frequency, TF over GST control)	1.44 fold enrichment (6-mer frequency, TF over GST control)
